For 28 compounds, Z-AUC, Potency and z-score results are on record in PubChem BioAssay (NCATS).

Assay [1] is described as follows: qHTS drug screen for cell cycle checkpoint inhibitors in PARPi-resistant BRCA-mutant ovarian cancer cell lines. (AID 1963452). Also: potency is read from the fitted curve at half-maximal effect. The conditions noted are these: PEO1/OlaR viability, CellTiter-Glo luminescence, 96 h; for Z-AUC: stronger effect = lower value. Put shortly: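 PEO1, PEO4 and PEO1/OlaR ovarian cancer cells, 600 per well, exposed 96 h at 37C to a dilution series. Viability read by CellTiter-Glo luminescence, normalized to DMSO and empty wells; activity summarized as Z-AUC.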
Background: In qHTS, concentration-response curves come from the screen itself.

The nature of assay [2]: qHTS for identification of novel therapeutic agents for treatment of microphthalmiaassociated transcription factor (MiT) renal cell carcinoma (RCC) (AID 1963991). The conditions noted are these: CellTiter-Glo, 48 h, stronger effect = lower value. Put shortly:
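Curves over 11 concentrations were fitted to CellTiter-Glo luminescence, scaled between empty wells (0%) and DMSO (100%) viability. Cells were UOK109, UOK124 and UOK145 TFE3-fusion RCC lines at 500/well, exposed 48 hours at 37 C.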

The mark [3] stands for this setting: measured here: PEO1 parental Z-AUC.
The mark [4] stands for this setting: TFE3-RCC UOK109 viability, measured here: UOK109 Z-AUC.
Setting [5] is: TFE3-RCC viability, measured here: UOK124 Z-AUC.
Setting [6] is: TFE3-RCC viability, measured here: UOK145 Z-AUC.

Records with an inconclusive call do not appear. Active and inactive are the calls of the source. Calls follow the shape of the full dose curve.

`COc1ccc2c(OCc3nnc4ccc(-c5ccccc5)nn34)ccnc2c1`: the Z-AUC in assay [1] is -0.0998 (inactive); in assay [1] (setting [3]), 0.23; in assay [1] (measured here: PEO4 Z-AUC) it was 0.516.

In the case of `Cc1ccc(C(=O)Nc2cccc(C(F)(F)F)c2)cc1-c1ccc2nc(NCCN3CCOCC3)ncc2c1`, the Z-AUC in assay [1] was 0.224 (inactive); in assay [1] (setting [3]), -0.409; in assay [1] (measured here: PEO4 Z-AUC) it was -0.0261.

On to `Nc1ccccc1NC(=O)c1ccc(CNC(=O)OCc2cccnc2)cc1`, for which the Z-AUC in assay [1] is -0.769 (inactive); in assay [1] (setting [3]) it was -1.32; in assay [1] (measured here: PEO4 Z-AUC) it was -1.54.

`COc1c(OCCCN2CCOCC2)ccc2c3n(c(=NC(=O)c4cnc(N)nc4)nc12)CCN3`: the Z-AUC in assay [1] is -1.27 (inactive); in assay [1] (setting [3]), -1.04; in assay [1] (measured here: PEO4 Z-AUC) it was -0.708.

Consider `COc1cc2c(Oc3ccc4[nH]c(C)cc4c3F)ncnc2cc1OCCCN1CCCC1`, for which the Z-AUC in assay [1] is -0.035 (inactive); in assay [1] (setting [3]) it was 0.995; in assay [1] (measured here: PEO4 Z-AUC) it was 0.0837.

Consider `Cc1cn(-c2cc(NC(=O)c3ccc(C)c(Nc4nccc(-c5cccnc5)n4)c3)cc(C(F)(F)F)c2)cn1`, for which the Z-AUC in assay [1] is 0.642 (inactive); in assay [1] (setting [3]), 0.692; in assay [1] (measured here: PEO4 Z-AUC) it was 0.0156.

As to `CCS(=O)(=O)c1cccc(-c2cc(C(=O)NC3CCN(C)CC3)c(C)c3[nH]c4ncc(C)cc4c23)c1`, the Z-AUC in assay [1] is -0.945 (inactive); in assay [1] (setting [3]), -0.937; in assay [1] (measured here: PEO4 Z-AUC), -0.883.

Consider `COc1ccc(OC)c(-c2nnc3ccc(-c4ccc(OC)c(O[C@@H]5CCOC5)c4)nn23)c1`, for which the Z-AUC was -1.33 (inactive) in assay [1], -1.59 in assay [1] (setting [3]) and -1.98 in assay [1] (measured here: PEO4 Z-AUC).

For the compound `C[C@@H]1COC(Nc2ccc3ncnc(Nc4ccc(OCc5nccs5)c(Cl)c4)c3c2)=N1`, the Potency in assay [1] is 13.8 µM (active). Further, the results for the Z-AUC in assay [1] (setting [3]) and in assay [1] (measured here: PEO4 Z-AUC) were -1.34 and -1.07, respectively.

Consider `COc1cccc2nc(-c3cccs3)nc(NN3C(=O)C=C(C)C3=O)c12`, for which the Potency in assay [1] was 4.36 µM (active). Further, the Z-AUC was -1.8 in assay [1] (setting [3]) and -2.06 in assay [1] (measured here: PEO4 Z-AUC).

On to `COc1cc(-c2nn(C3CCC(N4CCN(C(C)=O)CC4)CC3)c3ncnc(N)c23)ccc1NC(=O)c1cc2ccccc2n1C` (configuration not stated), for which the Z-AUC in assay [1] is -1.39 (inactive); in assay [1] (setting [3]) it was 0.075; in assay [1] (measured here: PEO4 Z-AUC), -0.0545.

In the case of `COC(=O)Nc1ccc(-c2nc(N3CCOCC3)c3cnn(C4CCN(Cc5cccnc5)CC4)c3n2)cc1`, the Z-AUC in assay [1] was -0.964 (inactive); in assay [1] (setting [3]), -0.853; in assay [1] (measured here: PEO4 Z-AUC), -0.944.

Regarding `Cc1cc(CN2CCN(c3c(Br)cnc4nc(-c5ccc(N6CCN(C)CC6)cc5)[nH]c34)CC2)no1`, the Z-AUC in assay [1] was 0.133 (inactive); in assay [1] (setting [3]) it was 0.0389; in assay [1] (measured here: PEO4 Z-AUC) it was -0.2.

As to `Cc1cc(Nc2nc(N[C@@H](C)c3ccc(F)cc3)c(C#N)cc2F)n[nH]1`, the Z-AUC in assay [1] is 0.0536 (inactive); in assay [1] (setting [3]), -0.395; in assay [1] (measured here: PEO4 Z-AUC), -0.871.

In the case of `O=C(c1cncc(Br)c1)N1CCC(N2CCCC2)CC1`, the Z-AUC in assay [1] was -0.226 (inactive); in assay [1] (setting [3]), -0.235; in assay [1] (measured here: PEO4 Z-AUC), 0.232. Further, the z-score worked out at 0.796 in assay [2] (setting [4]), 0.785 in assay [2] (setting [5]) and 0.752 in assay [2] (setting [6]).

With `O=C(O)CCCc1c[nH]c2ccccc12`, the Z-AUC is 0.341 (inactive) in assay [1], 0.661 in assay [1] (setting [3]) and 0.6 in assay [1] (measured here: PEO4 Z-AUC). The z-score worked out at 0.907 in assay [2] (setting [4]), 0.701 in assay [2] (setting [5]) and 0.654 in assay [2] (setting [6]).

`Nc1ncnc2c1c(-c1cccc(OCc3ccccc3)c1)cn2C1CC(CN2CCCC2)C1` (configuration not stated): the Z-AUC was -0.938 (inactive) in assay [1], -0.783 in assay [1] (setting [3]) and -1.2 in assay [1] (measured here: PEO4 Z-AUC).

As to `Cn1c2cc(S(C)=O)sc2c2cnn(Cc3cccc(N)c3)c(=O)c21` (configuration not stated), the Z-AUC in assay [1] is 1.34 (inactive); in assay [1] (setting [3]), 0.817; in assay [1] (measured here: PEO4 Z-AUC), 0.912. Moreover, the z-score in assay [2] (setting [4]) was 0.336; in assay [2] (setting [5]) it was 0.595; in assay [2] (setting [6]), 0.401.

As to `CC(C)Nc1cc(C(F)(F)F)cc2nc(NC(=O)c3cccnc3)nn12`, the values for the Z-AUC in assay [1], in assay [1] (setting [3]) and in assay [1] (measured here: PEO4 Z-AUC) were 0.923 (inactive), 0.905 and 1.12, respectively.

For the compound `Nc1nc(Nc2ccc(S(N)(=O)=O)cc2)nn1C(=O)c1c(F)cccc1F`, the Z-AUC is 0.423 (inactive) in assay [1], -0.334 in assay [1] (setting [3]) and -0.463 in assay [1] (measured here: PEO4 Z-AUC).

Consider `COc1cccc(-c2ccc(NC(=O)C3=C(C(=O)O)CCC3)c(F)c2)c1`, for which the Z-AUC is 0.233 (inactive) in assay [1], 0.433 in assay [1] (setting [3]) and 0.985 in assay [1] (measured here: PEO4 Z-AUC).

In the case of `Cc1ccc2nc(NC(=O)CSc3nc4c(c(=O)n3-c3ccccc3)SCC4)sc2c1`, the Z-AUC in assay [1] was 1.55 (inactive); in assay [1] (setting [3]), 1.46; in assay [1] (measured here: PEO4 Z-AUC), 1.44.

For `O=C(O)[C@H](Cc1c[nH]c2ccccc12)N1C(=O)c2ccccc2C1=O`, the Z-AUC in assay [1] was 1.05 (inactive); in assay [1] (setting [3]) it was 0.982; in assay [1] (measured here: PEO4 Z-AUC) it was 0.872. Also, the z-score in assay [2] (setting [4]) turned out to be 0.59; in assay [2] (setting [5]), 0.462; in assay [2] (setting [6]) it was 0.777.

With `Cc1ccc(S(=O)(=O)Nc2cc(Cl)ccc2C(=O)Nc2nc(-c3ccccc3)cs2)cc1`, the Z-AUC in assay [1] was -0.703 (inactive); in assay [1] (setting [3]), -0.778; in assay [1] (measured here: PEO4 Z-AUC), -1.08.

Take `CC(C)c1ccccc1Cc1cc(C(=O)Nc2ccc(S(=O)(=O)c3ccccc3C(C)(C)C)cc2)c(O)c(O)c1O`: the Z-AUC was 0.413 (inactive) in assay [1], 0.393 in assay [1] (setting [3]) and 0.535 in assay [1] (measured here: PEO4 Z-AUC).

For the compound `N#CCNC(=O)c1ccc(-c2ccnc(Nc3ccc(N4CCOCC4)cc3)n2)cc1`, the Z-AUC is -0.322 (inactive) in assay [1], 0.159 in assay [1] (setting [3]) and 0.613 in assay [1] (measured here: PEO4 Z-AUC).

Consider `CC(C)(O)CCc1ccc(OCc2cc(-c3cccc(OC(F)F)c3)c3ncccc3c2)cc1`, for which the Z-AUC in assay [1] was -0.38 (inactive); in assay [1] (setting [3]), 0.116; in assay [1] (measured here: PEO4 Z-AUC), 0.147. The z-score in assay [2] (setting [4]) amounted to 0.14; in assay [2] (setting [5]), 0.328; in assay [2] (setting [6]) it was 0.0594.

`CC(C)(C)c1cc(C(C)(C)C)c(NC(=O)c2c[nH]c3ccccc3c2=O)cc1O`: the Z-AUC is 1.31 (inactive) in assay [1], 1.35 in assay [1] (setting [3]) and 0.966 in assay [1] (measured here: PEO4 Z-AUC). In addition, the z-score in assay [2] (setting [4]) stood at 0.938; in assay [2] (setting [5]), 0.941; in assay [2] (setting [6]) it was 0.665.
